Reference: ChEMBL document CHEMBL2218924, “A broad activity screen in support of a chemogenomic map for kinase signalling research and drug discovery” (Biochem J, 2013)

Legend:
[1] = biological target: T1, Testis-specific serine/threonine-protein kinase 1 (Homo sapiens) (UniProt Q9BXA7); details: at 10 µM
T1 sequence (whole entry): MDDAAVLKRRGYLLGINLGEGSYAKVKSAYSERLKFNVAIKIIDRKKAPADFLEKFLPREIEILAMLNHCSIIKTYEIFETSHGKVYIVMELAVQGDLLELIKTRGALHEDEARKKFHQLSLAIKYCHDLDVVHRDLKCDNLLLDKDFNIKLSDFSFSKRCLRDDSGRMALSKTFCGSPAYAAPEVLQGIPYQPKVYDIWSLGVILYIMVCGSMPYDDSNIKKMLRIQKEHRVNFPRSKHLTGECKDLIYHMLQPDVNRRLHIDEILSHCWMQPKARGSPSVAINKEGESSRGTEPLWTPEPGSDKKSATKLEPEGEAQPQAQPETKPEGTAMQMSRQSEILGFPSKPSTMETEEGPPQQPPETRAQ

[2] = biological target: T2, Testis-specific serine/threonine-protein kinase 2 (Homo sapiens) (UniProt Q96PF2); details: at 10 µM
T2 sequence (whole entry): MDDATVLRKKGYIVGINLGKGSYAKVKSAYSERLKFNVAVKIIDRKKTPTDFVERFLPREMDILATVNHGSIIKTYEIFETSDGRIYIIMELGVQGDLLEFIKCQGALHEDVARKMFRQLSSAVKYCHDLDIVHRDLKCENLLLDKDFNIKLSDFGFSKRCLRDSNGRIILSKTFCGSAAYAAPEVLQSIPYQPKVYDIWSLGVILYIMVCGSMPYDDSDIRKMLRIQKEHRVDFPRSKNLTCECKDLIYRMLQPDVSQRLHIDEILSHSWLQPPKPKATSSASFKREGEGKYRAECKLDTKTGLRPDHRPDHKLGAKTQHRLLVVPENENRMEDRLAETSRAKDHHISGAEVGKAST

[3] = biological target: T3, Tyrosine-protein kinase Tec (Homo sapiens) (UniProt P42680); details: at 1 µM
T3 sequence (whole entry): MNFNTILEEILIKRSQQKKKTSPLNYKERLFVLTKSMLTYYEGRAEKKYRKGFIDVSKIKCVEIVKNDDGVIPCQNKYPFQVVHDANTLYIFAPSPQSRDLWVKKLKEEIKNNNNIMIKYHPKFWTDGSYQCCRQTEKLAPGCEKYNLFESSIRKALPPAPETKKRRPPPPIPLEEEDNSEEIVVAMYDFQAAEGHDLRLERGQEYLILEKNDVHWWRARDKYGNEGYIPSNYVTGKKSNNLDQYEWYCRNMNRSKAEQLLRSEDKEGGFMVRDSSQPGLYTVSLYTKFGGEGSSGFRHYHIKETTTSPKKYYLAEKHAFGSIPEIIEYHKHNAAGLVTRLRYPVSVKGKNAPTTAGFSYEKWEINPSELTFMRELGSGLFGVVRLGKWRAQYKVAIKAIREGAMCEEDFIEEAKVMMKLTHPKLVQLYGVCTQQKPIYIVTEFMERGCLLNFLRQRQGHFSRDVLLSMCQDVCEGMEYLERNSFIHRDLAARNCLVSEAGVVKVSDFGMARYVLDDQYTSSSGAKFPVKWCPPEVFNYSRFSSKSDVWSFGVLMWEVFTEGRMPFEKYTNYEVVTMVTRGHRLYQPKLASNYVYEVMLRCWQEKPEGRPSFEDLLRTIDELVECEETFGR

[4] = biological target: T3, Tyrosine-protein kinase Tec (Homo sapiens); details: at 10 µM
[5] = biological target: Angiopoietin-1 receptor (Homo sapiens) (UniProt Q02763); details: at 1 µM
Chain of Angiopoietin-1 receptor (Homo sapiens) (Q02763 whole entry): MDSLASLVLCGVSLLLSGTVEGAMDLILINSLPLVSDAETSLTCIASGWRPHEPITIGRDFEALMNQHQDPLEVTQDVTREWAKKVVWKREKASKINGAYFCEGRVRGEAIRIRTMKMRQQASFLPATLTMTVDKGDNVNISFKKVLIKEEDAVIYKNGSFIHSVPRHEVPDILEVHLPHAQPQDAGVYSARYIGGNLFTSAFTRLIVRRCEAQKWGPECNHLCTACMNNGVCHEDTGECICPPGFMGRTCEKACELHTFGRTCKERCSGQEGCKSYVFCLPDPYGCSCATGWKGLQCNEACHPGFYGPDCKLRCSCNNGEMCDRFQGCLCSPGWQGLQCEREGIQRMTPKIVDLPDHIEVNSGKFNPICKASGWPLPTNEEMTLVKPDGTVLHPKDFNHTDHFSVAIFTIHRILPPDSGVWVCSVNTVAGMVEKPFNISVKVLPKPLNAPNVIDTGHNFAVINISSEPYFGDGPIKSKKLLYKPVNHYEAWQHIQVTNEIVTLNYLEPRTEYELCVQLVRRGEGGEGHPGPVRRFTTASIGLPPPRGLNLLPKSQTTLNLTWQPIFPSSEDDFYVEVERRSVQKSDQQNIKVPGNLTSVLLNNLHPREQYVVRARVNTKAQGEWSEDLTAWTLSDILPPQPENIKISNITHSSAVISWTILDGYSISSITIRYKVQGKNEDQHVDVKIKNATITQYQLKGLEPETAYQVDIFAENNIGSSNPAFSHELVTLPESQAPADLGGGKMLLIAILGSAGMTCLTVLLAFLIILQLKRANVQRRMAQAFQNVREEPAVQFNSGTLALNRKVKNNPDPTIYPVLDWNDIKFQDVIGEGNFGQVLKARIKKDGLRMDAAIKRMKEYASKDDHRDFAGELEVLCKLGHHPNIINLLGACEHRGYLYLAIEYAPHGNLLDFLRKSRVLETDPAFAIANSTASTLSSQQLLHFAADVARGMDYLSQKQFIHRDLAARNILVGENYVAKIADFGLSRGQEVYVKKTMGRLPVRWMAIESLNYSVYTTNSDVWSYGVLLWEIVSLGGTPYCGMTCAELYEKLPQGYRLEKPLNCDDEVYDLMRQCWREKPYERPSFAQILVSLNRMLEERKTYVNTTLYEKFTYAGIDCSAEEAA

[6] = biological target: Angiopoietin-1 receptor (Homo sapiens) (UniProt Q02763); details: at 10 µM
[7] = biological target: High affinity nerve growth factor receptor (Homo sapiens) (UniProt P04629); details: at 1 µM
Chain of High affinity nerve growth factor receptor (Homo sapiens) (P04629 33-796 limits assumed): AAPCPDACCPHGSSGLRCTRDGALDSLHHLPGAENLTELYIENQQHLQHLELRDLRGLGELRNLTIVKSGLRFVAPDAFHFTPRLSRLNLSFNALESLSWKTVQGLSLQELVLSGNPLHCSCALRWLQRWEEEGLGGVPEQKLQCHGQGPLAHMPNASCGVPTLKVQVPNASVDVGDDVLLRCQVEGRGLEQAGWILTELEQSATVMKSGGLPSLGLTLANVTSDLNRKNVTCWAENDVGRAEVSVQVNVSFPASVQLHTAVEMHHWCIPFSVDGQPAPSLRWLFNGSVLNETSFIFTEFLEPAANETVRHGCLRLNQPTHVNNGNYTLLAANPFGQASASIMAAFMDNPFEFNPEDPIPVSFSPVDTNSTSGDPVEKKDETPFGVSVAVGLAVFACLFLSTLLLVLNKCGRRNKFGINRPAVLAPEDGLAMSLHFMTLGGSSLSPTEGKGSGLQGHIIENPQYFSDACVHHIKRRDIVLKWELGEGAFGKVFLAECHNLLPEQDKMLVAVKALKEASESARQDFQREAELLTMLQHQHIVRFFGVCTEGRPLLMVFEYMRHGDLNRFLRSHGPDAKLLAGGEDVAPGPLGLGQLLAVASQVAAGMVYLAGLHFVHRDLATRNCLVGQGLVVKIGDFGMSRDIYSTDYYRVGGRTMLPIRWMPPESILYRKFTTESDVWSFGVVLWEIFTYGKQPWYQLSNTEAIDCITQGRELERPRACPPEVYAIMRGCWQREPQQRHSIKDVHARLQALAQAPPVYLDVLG

[8] = biological target: High affinity nerve growth factor receptor (Homo sapiens) (UniProt P04629); details: at 10 µM
[9] = biological target: BDNF/NT-3 growth factors receptor (Homo sapiens) (UniProt Q16620); details: at 1 µM
Chain of BDNF/NT-3 growth factors receptor (Homo sapiens) (Q16620 32-822 limits assumed): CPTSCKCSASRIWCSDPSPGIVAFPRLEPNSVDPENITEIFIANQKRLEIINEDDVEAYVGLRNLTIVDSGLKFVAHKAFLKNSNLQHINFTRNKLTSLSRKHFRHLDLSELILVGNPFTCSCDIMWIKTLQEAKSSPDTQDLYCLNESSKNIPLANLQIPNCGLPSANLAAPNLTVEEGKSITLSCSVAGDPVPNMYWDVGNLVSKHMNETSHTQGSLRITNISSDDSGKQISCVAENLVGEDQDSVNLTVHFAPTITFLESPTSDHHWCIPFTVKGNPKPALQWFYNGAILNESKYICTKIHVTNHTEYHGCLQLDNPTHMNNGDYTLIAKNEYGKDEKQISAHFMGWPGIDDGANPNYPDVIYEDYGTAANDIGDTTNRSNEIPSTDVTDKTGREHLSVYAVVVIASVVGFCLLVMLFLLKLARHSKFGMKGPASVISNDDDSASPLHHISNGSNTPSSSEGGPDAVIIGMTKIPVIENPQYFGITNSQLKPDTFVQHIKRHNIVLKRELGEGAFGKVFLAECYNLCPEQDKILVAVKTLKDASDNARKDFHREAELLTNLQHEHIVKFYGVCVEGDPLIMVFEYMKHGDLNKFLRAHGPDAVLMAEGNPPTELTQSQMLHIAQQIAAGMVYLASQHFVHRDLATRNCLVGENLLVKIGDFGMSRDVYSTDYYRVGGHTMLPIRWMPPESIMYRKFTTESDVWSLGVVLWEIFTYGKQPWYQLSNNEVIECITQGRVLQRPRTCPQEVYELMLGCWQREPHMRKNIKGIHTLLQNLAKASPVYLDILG

[10] = biological target: BDNF/NT-3 growth factors receptor (Homo sapiens) (UniProt Q16620); details: at 10 µM
[11] = biological target: T4, Tyrosine-protein kinase TXK (Homo sapiens) (UniProt P42681); details: at 1 µM
T4 sequence (whole entry): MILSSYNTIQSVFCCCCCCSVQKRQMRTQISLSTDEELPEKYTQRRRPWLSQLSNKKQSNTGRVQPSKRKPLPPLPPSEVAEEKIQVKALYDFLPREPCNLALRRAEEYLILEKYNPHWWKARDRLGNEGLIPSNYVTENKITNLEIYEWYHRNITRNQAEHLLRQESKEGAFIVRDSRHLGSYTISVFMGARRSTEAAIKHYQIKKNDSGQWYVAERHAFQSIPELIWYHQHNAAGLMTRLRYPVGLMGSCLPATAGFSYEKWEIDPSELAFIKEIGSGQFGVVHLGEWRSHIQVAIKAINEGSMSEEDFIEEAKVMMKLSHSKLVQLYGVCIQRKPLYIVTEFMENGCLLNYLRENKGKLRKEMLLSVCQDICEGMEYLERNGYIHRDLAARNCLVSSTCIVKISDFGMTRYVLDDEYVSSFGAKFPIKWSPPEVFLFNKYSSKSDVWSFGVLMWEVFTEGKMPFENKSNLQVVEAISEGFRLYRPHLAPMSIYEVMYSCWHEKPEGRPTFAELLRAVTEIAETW

[12] = biological target: T4, Tyrosine-protein kinase TXK (Homo sapiens); details: at 10 µM
[13] = biological target: T5, Serine/threonine-protein kinase ULK2 (Homo sapiens) (UniProt Q8IYT8); details: at 1 µM
T5 sequence (whole entry): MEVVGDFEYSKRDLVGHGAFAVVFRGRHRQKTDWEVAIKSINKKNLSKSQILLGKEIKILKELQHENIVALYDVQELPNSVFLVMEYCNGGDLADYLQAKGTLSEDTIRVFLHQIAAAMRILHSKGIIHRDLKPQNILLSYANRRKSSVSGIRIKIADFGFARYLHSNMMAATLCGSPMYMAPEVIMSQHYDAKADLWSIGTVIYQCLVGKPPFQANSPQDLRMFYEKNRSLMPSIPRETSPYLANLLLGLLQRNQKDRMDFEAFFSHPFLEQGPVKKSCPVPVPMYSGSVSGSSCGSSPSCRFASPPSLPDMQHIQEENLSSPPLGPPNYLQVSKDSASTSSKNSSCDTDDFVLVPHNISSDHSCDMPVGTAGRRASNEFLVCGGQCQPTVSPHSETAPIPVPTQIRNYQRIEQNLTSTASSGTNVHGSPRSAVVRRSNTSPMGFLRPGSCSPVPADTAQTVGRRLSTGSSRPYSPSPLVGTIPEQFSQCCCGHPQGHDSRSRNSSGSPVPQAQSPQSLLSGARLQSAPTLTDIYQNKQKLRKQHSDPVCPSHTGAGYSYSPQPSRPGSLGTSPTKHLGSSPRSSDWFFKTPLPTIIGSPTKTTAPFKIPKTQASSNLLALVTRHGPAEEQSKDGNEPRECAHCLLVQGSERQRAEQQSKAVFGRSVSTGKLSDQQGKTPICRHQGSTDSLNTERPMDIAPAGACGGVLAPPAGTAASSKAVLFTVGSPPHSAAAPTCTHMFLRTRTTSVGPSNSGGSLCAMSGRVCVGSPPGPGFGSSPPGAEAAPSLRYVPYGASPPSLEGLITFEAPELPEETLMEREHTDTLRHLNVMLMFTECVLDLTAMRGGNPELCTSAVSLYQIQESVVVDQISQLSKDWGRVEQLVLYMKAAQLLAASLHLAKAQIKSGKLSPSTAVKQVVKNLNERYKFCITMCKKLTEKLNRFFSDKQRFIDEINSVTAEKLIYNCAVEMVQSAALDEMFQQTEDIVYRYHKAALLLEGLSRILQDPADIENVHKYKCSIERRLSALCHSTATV

[14] = biological target: T5, Serine/threonine-protein kinase ULK2 (Homo sapiens); details: at 10 µM
[15] = biological target: T6, Serine/threonine-protein kinase ULK3 (Homo sapiens) (UniProt Q6PHR2); details: at 1 µM
T6 sequence (whole entry): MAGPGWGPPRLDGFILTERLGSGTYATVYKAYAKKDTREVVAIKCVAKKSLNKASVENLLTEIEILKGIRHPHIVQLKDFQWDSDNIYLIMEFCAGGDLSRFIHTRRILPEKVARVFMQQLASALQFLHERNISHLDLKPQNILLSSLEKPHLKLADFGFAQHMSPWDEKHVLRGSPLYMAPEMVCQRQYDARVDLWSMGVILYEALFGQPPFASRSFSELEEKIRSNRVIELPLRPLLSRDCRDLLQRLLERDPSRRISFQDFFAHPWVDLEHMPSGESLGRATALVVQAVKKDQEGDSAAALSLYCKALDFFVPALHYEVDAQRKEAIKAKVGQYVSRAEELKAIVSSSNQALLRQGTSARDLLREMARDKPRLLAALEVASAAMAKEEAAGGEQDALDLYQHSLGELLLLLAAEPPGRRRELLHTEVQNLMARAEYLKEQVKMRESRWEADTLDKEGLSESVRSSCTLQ

[16] = biological target: T6, Serine/threonine-protein kinase ULK3 (Homo sapiens); details: at 10 µM
[17] = biological target: Serine/threonine-protein kinase VRK2 (Homo sapiens) (UniProt Q86Y07); details: at 1 µM
Chain of Serine/threonine-protein kinase VRK2 (Homo sapiens) (Q86Y07 whole entry): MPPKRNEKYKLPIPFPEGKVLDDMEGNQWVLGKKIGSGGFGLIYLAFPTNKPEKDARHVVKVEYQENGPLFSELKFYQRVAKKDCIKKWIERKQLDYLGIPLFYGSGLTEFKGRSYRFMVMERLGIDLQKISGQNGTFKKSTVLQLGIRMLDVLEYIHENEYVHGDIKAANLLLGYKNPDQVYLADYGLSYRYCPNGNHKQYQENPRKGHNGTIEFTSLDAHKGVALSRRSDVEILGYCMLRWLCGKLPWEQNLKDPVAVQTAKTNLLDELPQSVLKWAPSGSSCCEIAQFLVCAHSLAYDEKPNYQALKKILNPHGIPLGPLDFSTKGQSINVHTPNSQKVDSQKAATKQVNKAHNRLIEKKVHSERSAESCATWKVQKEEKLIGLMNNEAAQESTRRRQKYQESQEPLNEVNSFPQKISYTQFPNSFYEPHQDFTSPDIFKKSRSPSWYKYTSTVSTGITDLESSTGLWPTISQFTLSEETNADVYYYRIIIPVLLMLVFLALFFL

[18] = biological target: Serine/threonine-protein kinase VRK2 (Homo sapiens) (UniProt Q86Y07); details: at 10 µM
[19] = biological target: Serine/threonine-protein kinase WNK2 (Homo sapiens) (UniProt Q9Y3S1); details: at 1 µM;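 note: residual WNK2 kinase activity expressed as percent of uninhibited control, assayed in MOPS buffer at pH 7.0 containing EDTA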

## O=C(c1cc2cc(O)ccc2[nH]1)c1cc2cc(O)ccc2[nH]1
[1]
  residual activity: 56%
[2]
  residual activity: 65%
[3]
  residual activity: 58%
[4]
  residual activity: 21%
[5]
  residual activity: 67%
[6]
  residual activity: 75%
[7]
  residual activity: 13%
[8]
  residual activity: 1%
[9]
  residual activity: 56%
[10]
  residual activity: -12%
[11]
  residual activity: 64%
[12]
  residual activity: 22%
[13]
  residual activity: 82%
[14]
  residual activity: 38%
[15]
  residual activity: 73%
[16]
  residual activity: 22%
[17]
  residual activity: 72% (inactive)
[18]
  residual activity: 37%
[19]
  residual activity: 83% (inactive)

## O=C(Nc1nc2ccccc2n1CCN1CCOCC1)c1cccc([N+](=O)[O-])c1
[2]
  residual activity: 87%
[5]
  residual activity: 80%
[6]
  residual activity: 40%
[7]
  residual activity: 20%
[8]
  residual activity: 29%
[9]
  residual activity: 46%
[10]
  residual activity: 15%
[11]
  residual activity: 104%
[12]
  residual activity: 77%
[15]
  residual activity: 103%
[16]
  residual activity: 83%

## O=C1NC(=O)c2c1c1c3ccccc3[nH]c1n1cncc21
[2]
  residual activity: 85%
[3]
  residual activity: 70%
[4]
  residual activity: 65%
[5]
  residual activity: 98%
[6]
  residual activity: 79%
[7]
  residual activity: 21%
[8]
  residual activity: 9%
[9]
  residual activity: 48%
[10]
  residual activity: 20%
[11]
  residual activity: 71%
[12]
  residual activity: 79%
[13]
  residual activity: 103%
[14]
  residual activity: 86%
[15]
  residual activity: 80%
[16]
  residual activity: 70%
[17]
  residual activity: 93% (inactive)
[18]
  residual activity: 91%
[19]
  residual activity: 82% (inactive)

## O=C(Nc1ccc(Cl)cc1)c1ccccc1NCc1ccncc1
[6]
  residual activity: 79%
[9]
  residual activity: 117%
[10]
  residual activity: 99%
[13]
  residual activity: 102%

## CN([C@@H](Cc1ccc(OS(=O)(=O)c2cccc3cnccc23)cc1)C(=O)N1CCN(c2ccccc2)CC1)S(=O)(=O)c1cccc2cnccc12
[6]
  residual activity: 72%
[9]
  residual activity: 79%
[10]
  residual activity: 50%

## Fc1ccc(-c2nc3n(c2-c2ccncc2)CCS3)cc1
[2]
  residual activity: 86%
[5]
  residual activity: 128%
[6]
  residual activity: 124%
[8]
  residual activity: 88%
[11]
  residual activity: 93%
[18]
  residual activity: 80%

## O=C1Cc2c([nH]c3ccc([N+](=O)[O-])cc23)-c2ccccc2N1
[3]
  residual activity: 79%
[4]
  residual activity: 72%
[7]
  residual activity: 72%
[8]
  residual activity: 63%
[11]
  residual activity: 49%
[12]
  residual activity: 39%
[13]
  residual activity: 49%
[14]
  residual activity: 45%
[15]
  residual activity: 75%
[16]
  residual activity: 53%

## O=S(=O)(c1cccc2cnccc12)N1CCCNCC1
[9]
  residual activity: 83%

## O=c1c(-c2ccc(F)cc2)c(-c2ccncc2)[nH]n1-c1ccc(Cl)cc1
[1]
  residual activity: 78%
[6]
  residual activity: 75%
[14]
  residual activity: 102%
[17]
  residual activity: 100% (inactive)
[18]
  residual activity: 99%

## N#C/C(=C1/Nc2ccccc2S1)c1ccnc(NCCc2cccnc2)n1
[2]
  residual activity: 68%
[3]
  residual activity: 79%
[4]
  residual activity: 17%
[7]
  residual activity: 56%
[8]
  residual activity: 11%
[9]
  residual activity: 76%
[10]
  residual activity: 44%
[19]
  residual activity: 63% (inactive)

## N#Cc1c(NC(=O)c2cccc3ccccc23)sc2c1CCCC2
[3]
  residual activity: 94%
[4]
  residual activity: 69%
[7]
  residual activity: 81%
[8]
  residual activity: 87%
[11]
  residual activity: 90%
[12]
  residual activity: 80%

## NC(=O)c1ccc(-c2nc(-c3ccc4c(c3)OCCO4)c(-c3ccccn3)[nH]2)cc1
[2]
  residual activity: 63%
[3]
  residual activity: 96%
[4]
  residual activity: 91%
[6]
  residual activity: 72%
[7]
  residual activity: 95%
[8]
  residual activity: 82%
[9]
  residual activity: 96%
[10]
  residual activity: 68%
[11]
  residual activity: 90%
[12]
  residual activity: 94%
[17]
  residual activity: 118% (inactive)
[18]
  residual activity: 98%
